# In PubChem BioAssay AID1159580 (chemical genetic matrix, 2015):
# In all, about 5,500 compounds went through this assay and about 2,000 (36%) were called active. Roughly 18% stayed inconclusive and do not appear here. The list shows a part of the results. A number with no mark means an inactive call. Cut-off read from the data, not from the text of the source: active = normalized growth mostly below about 0.91 (no sharp cut-off); inconclusive = no clear call, values can overlap the other calls; inactive = mostly above about 0.92.
# Assay: chemical genetic growth profiling, strain panel (AID 1159580);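 note: tested at 20 µM; growth read once vehicle control cultures reached saturation at 30 °C; 1 = growth at the plate median or of vehicle wells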
# Conditions: S. cerevisiae deletion strains, growth OD
smiles,measurement,setting,value
CN(C/C=C/C#CC(C)(C)C)Cc1cccc2ccccc12,normalized growth,"locus YAL021C, strain ccr4, stronger effect = lower value",0.121 (active)
same,normalized growth,"locus YAL026C, strain drs2, stronger effect = lower value",0.0882 (active)
same,normalized growth,"locus YAL030W, strain snc1, stronger effect = lower value",0.334 (active)
same,normalized growth,"locus YBL061C, strain skt5, stronger effect = lower value",0.256 (active)
same,normalized growth,"locus YBR009C, strain hhf1, stronger effect = lower value",0.293 (active)
same,normalized growth,"locus YBR023C, strain chs3, stronger effect = lower value",0.254 (active)
same,normalized growth,"locus YBR171W, strain sec66, stronger effect = lower value",0.793 (active)
same,normalized growth,"locus YBR231C, strain swc5, stronger effect = lower value",0.423 (active)
same,normalized growth,"locus YBR279W, strain paf1, stronger effect = lower value",0.376 (active)
same,normalized growth,"locus YCL011C, strain gbp2, stronger effect = lower value",0.228 (active)
same,normalized growth,"locus YCL016C, strain dcc1, stronger effect = lower value",0.334 (active)
same,normalized growth,"locus YCL061C, strain MRC1, stronger effect = lower value",0.478 (active)
same,normalized growth,"locus YCL069W, strain vba3, stronger effect = lower value",0.283 (active)
same,normalized growth,"locus YCR088W, strain abp1, stronger effect = lower value",0.498 (active)
same,normalized growth,"locus YDL005C, strain med2, stronger effect = lower value",0.246 (active)
same,normalized growth,"locus YDL040C, strain nat1, stronger effect = lower value",0.528 (active)
same,normalized growth,"locus YDR001C, strain nth1, stronger effect = lower value",0.573 (active)
same,normalized growth,"locus YDR069C, strain doa4, stronger effect = lower value",0.567 (active)
same,normalized growth,"locus YDR137W, strain rgp1, stronger effect = lower value",0.492 (active)
same,normalized growth,"locus YDR159W, strain sac3, stronger effect = lower value",0.512 (active)
same,normalized growth,"locus YDR195W, strain ref2",1.34 [resistant] (active)
same,normalized growth,"locus YDR297W, strain sur2, stronger effect = lower value",0.398 (active)
same,normalized growth,"locus YDR334W, strain swr1, stronger effect = lower value",0.492 (active)
same,normalized growth,"locus YDR335W, strain msn5, stronger effect = lower value",0.219 (active)
same,normalized growth,"locus YDR392W, strain spt3, stronger effect = lower value",0.163 (active)
same,normalized growth,"locus YEL003W, strain gim4, stronger effect = lower value",0.311 (active)
same,normalized growth,"locus YEL037C, strain rad23, stronger effect = lower value",0.372 (active)
same,normalized growth,"locus YEL061C, strain CIN8 (second series), stronger effect = lower value",0.444 (active)
same,normalized growth,"locus YER015W, strain faa2, stronger effect = lower value",0.384 (active)
same,normalized growth,"locus YER016W, strain bim1, stronger effect = lower value",0.484 (active)
same,normalized growth,"locus YER111C, strain swi4, stronger effect = lower value",0.417 (active)
same,normalized growth,"locus YER155C, strain BEM2 (second series), stronger effect = lower value",0.469 (active)
same,normalized growth,"locus YFR010W, strain ubp6, stronger effect = lower value",0.457 (active)
same,normalized growth,"locus YGL167C, strain pmr1, stronger effect = lower value",0.909 (active)
same,normalized growth,"locus YGL173C, strain kem1, stronger effect = lower value",0.488 (active)
same,normalized growth,"locus YGL227W, strain vid30, stronger effect = lower value",0.536 (active)
same,normalized growth,"locus YGL240W, strain doc1, stronger effect = lower value",0.459 (active)
same,normalized growth,"locus YGL253W, strain hxk2, stronger effect = lower value",0.208 (active)
same,normalized growth,"locus YHR013C, strain ard1, stronger effect = lower value",0.241 (active)
same,normalized growth,"locus YHR027C, strain rpn1, stronger effect = lower value",0.442 (active)
same,normalized growth,"locus YHR030C, strain SLT2, stronger effect = lower value",0.471 (active)
same,normalized growth,"locus YHR079C, strain IRE1, stronger effect = lower value",0.792 (active)
same,normalized growth,"locus YHR142W, strain chs7, stronger effect = lower value",0.174 (active)
same,normalized growth,"locus YJL092W, strain hpr5, stronger effect = lower value",0.468 (active)
same,normalized growth,"locus YJL095W, strain BCK1 (second series), stronger effect = lower value",0.0681 (active)
same,normalized growth,"locus YJL095W, strain BCK1, stronger effect = lower value",0.472 (active)
same,normalized growth,"locus YJL115W, strain asf1, stronger effect = lower value",0.664 (active)
same,normalized growth,"locus YJL129C, strain trk1, stronger effect = lower value",0.351 (active)
same,normalized growth,"locus YJL154C, strain vps35, stronger effect = lower value",0.649 (active)
same,normalized growth,"locus YJL164C, strain tpk1, stronger effect = lower value",0.215 (active)
same,normalized growth,"locus YJL166W, strain qcr8, stronger effect = lower value",0.266 (active)
same,normalized growth,"locus YJL187C, strain SWE1, stronger effect = lower value",0.272 (active)
same,normalized growth,"locus YJR066W, strain TOR1, stronger effect = lower value",0.683 (active)
same,normalized growth,"locus YKL160W, strain elf1, stronger effect = lower value",0.296 (active)
same,normalized growth,"locus YKR026C, strain gcn3, stronger effect = lower value",0.452 (active)
same,normalized growth,"locus YKR091W, strain srl3, stronger effect = lower value",0.626 (active)
same,normalized growth,"locus YLL001W, strain dnm1, stronger effect = lower value",0.37 (active)
same,normalized growth,"locus YLL026W, stronger effect = lower value",0.283 (active)
same,normalized growth,"locus YLL041C, strain sdh2, stronger effect = lower value",0.462 (active)
same,normalized growth,"locus YLR027C, strain aat2, stronger effect = lower value",0.225 (active)
same,normalized growth,"locus YLR113W, strain HOG1, stronger effect = lower value",0.807 (active)
same,normalized growth,"locus YLR221C, strain rsa3, stronger effect = lower value",0.25 (active)
same,normalized growth,"locus YLR258W, strain gsy2, stronger effect = lower value",0.285 (active)
same,normalized growth,"locus YLR262C, strain YPT6 (second series), stronger effect = lower value",0.397 (active)
same,normalized growth,"locus YLR320W, strain mms22, stronger effect = lower value",0.189 (active)
same,normalized growth,"locus YLR342W, strain FKS1, stronger effect = lower value",0.513 (active)
same,normalized growth,"locus YLR357W, strain rsc2, stronger effect = lower value",1.11
same,normalized growth,"locus YLR370C, strain arc18, stronger effect = lower value",0.405 (active)
same,normalized growth,"locus YLR384C, strain iki3, stronger effect = lower value",0.635 (active)
same,normalized growth,"locus YML120C, strain ndi1, stronger effect = lower value",0.325 (active)
same,normalized growth,"locus YMR058W, strain fet3, stronger effect = lower value",0.281 (active)
same,normalized growth,"locus YMR125W, strain sto1, stronger effect = lower value",0.533 (active)
same,normalized growth,"locus YMR129W, stronger effect = lower value",0.361 (active)
same,normalized growth,"locus YMR205C, strain PFK2, stronger effect = lower value",0.532 (active)
same,normalized growth,"locus YMR231W, strain pep5, stronger effect = lower value",0.188 (active)
same,normalized growth,"locus YNL071W, strain lat1, stronger effect = lower value",0.209 (active)
same,normalized growth,"locus YNL183C, strain NPR1, stronger effect = lower value",0.808 (active)
same,normalized growth,"locus YNL209W, strain ssb2, stronger effect = lower value",0.395 (active)
same,normalized growth,"locus YNL248C, strain rpa49, stronger effect = lower value",0.378 (active)
same,normalized growth,"locus YNL322C, strain KRE1 (second series), stronger effect = lower value",0.506 (active)
same,normalized growth,"locus YNR049C, strain mso1, stronger effect = lower value",0.562 (active)
same,normalized growth,"locus YOR001W, strain rrp6, stronger effect = lower value",0.26 (active)
same,normalized growth,"locus YOR070C, strain gyp1, stronger effect = lower value",0.166 (active)
same,normalized growth,"locus YOR080W, strain dia2, stronger effect = lower value",0.516 (active)
same,normalized growth,"locus YOR083W, strain WHI5, stronger effect = lower value",0.369 (active)
same,normalized growth,"locus YOR106W, strain vam3, stronger effect = lower value",0.187 (active)
same,normalized growth,"locus YOR231W, strain MKK1, stronger effect = lower value",0.769 (active)
same,normalized growth,"locus YOR265W, strain rbl2, stronger effect = lower value",0.432 (active)
same,normalized growth,"locus YOR270C, strain vph1, stronger effect = lower value",0.192 (active)
same,normalized growth,"locus YOR290C, strain snf2, stronger effect = lower value",0.305 (active)
same,normalized growth,"locus YPL051W, strain arl3, stronger effect = lower value",0.199 (active)
same,normalized growth,"locus YPL078C, strain atp4, stronger effect = lower value",0.373 (active)
same,normalized growth,"locus YPL106C, strain sse1, stronger effect = lower value",0.444 (active)
same,normalized growth,"locus YPL240C, strain hsp82, stronger effect = lower value",0.334 (active)
same,normalized growth,"locus YPL256C, strain CLN2, stronger effect = lower value",0.81 (active)
